Reference: ChEMBL document CHEMBL3988442, “University of Dundee, Small-Polar-MMV Screening Library” (2021)

Experiments:
[1] = target: T1, Aspartate--tRNA(Asp/Asn) ligase (Mycobacterium tuberculosis (strain ATCC 25618 / H37Rv)) (UniProt P9WFW3); test: Assay for Asp RNA synthetase-1 from Mycobacterium tuberculosis; assay type: functional; set-up: scale not given: direction of the effect not stated beside the values; details: 30 µM; also: in the data most compounds retested in dose-response had high values
T1 sequence (whole entry): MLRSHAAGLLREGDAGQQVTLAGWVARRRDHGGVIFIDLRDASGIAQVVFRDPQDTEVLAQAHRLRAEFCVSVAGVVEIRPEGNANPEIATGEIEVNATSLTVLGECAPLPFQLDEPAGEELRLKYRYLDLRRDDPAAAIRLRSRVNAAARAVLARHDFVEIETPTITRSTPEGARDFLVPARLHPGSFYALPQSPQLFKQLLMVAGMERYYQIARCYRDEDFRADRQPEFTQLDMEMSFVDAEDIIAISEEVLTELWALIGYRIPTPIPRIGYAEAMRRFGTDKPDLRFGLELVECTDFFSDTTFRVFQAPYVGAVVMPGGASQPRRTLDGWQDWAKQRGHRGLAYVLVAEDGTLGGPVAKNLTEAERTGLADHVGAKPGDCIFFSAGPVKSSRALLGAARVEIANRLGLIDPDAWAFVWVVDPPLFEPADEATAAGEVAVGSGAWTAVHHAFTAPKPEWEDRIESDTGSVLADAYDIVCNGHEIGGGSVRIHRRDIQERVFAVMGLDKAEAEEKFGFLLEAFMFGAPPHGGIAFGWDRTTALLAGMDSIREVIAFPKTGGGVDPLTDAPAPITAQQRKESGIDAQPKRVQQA

[2] = target: Shiga toxin 2 (Escherichia coli O157:H7) (UniProt P09385+P09386); test: E. coli 0.157:H7 Shiga Toxin SOP - stx2 screening assay; assay type: functional; set-up: scale not given: direction of the effect not stated beside the values; details: 30 µM

Row | Compound | Percent Effect [1] | Percent Effect [2]
1 | CN(C)C(=O)C1CN(Cc2cscn2)CCN(S(C)(=O)=O)C1 (stereo not drawn) | 0.521% | -12.3%
2 | CCc1noc(C(C)N2CCN(Cc3ncc(C(C)(C)C)o3)CC2)n1 (stereo not drawn) | -1.28% | 23.4%
3 | Cc1ccccc1CN1CCN(Cc2nccn2C)CC1 | -1.8% | 13.3%
4 | Cc1nnc(NC(=O)NCc2cccnc2N(C)C)s1 | -2.76% | -16.1%
5 | O=C(c1n[nH]c2ccccc12)N1CCCC1c1noc(C2CC2)n1 (stereo not drawn) | -5.34% | 9.03%
6 | Cn1ccc(C(=O)NCc2ccc(N3CCCC3)nc2)cc1=O | 0.0735% | -33.5%
7 | CC(Cn1cccn1)NC(=O)NCc1cccnc1OC1CCCC1 (stereo not drawn) | -4.78% | -7.65%
8 | CCS(=O)(=O)N1CCc2ccc(NC(=O)Nc3ccc(F)cc3F)cc21 | 1.65% | -10.5%
9 | CCn1cnnc1CNC(=O)N1CCN(c2cccs2)CC1 | -5.34% | -43.6%
10 | COC(=O)CCc1c(C)nc2cc(O)nn2c1C | -3.67% | -37.6%
11 | CN(CCN1CCCCC1)C(=O)c1cc(CN2CCOCC2)on1 | 5.72% | -1.02%
12 | CC1CN(CC(=O)Nc2nncs2)CCN1Cc1nccn1C (stereo not drawn) | 4.22% | 12.1%
13 | O=C(O)c1c[nH]c2cc(NS(=O)(=O)c3cccc(Cl)c3F)ccc12 | 2.61% | 12.3%
14 | CCN1CCN(CC(O)c2ccc(F)cc2)CC1 (stereo not drawn) | -6.48% | 19.4%
15 | CC(C)Oc1cccc(CNC(=O)NC(C)(C(=O)O)c2ccco2)c1 (stereo not drawn) | 1.32% | 25.1%
16 | COc1ccc(NC(=O)c2ccc(-n3ncc(C#N)c3N)cc2)cn1 | 1.4% | -48.1%
17 | CCOCC1CN(Cc2cccc(C#N)c2)Cc2nccn2C1 (stereo not drawn) | -2.92% | -10.3%
18 | Cc1nc(CN2CCCC2c2c(C)nn(C)c2Cl)no1 (stereo not drawn) | -3.26% | 18.6%
19 | CC1CN(C(=O)NCCCn2cncn2)CCO1 (stereo not drawn) | -7.24% | 31.5%
